# Test results reported in PubChem BioAssay (EPA / NIEHS).
# Activity calls are given as the source filed them. The calls were made as follows: active = hit-call score of the fitted dose curve at least 0.9, where 1 is the maximum; inactive = score below 0.9.
# Legend:
# Conditions in all cases: mRNA level, 48 h; actives raise or lower the signal
# [1] = read-out: Apolipoprotein A-V (APOA5) gene, APOA5 (gene 116519); assay: LTEA_HepaRG_APOA5: Life Technologies and Expression Analysis (LTEA) Assay for Apolipoprotein A-V (APOA5) gene using HepaRG (AID 2283474)
# Outline: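 Readout is APOA5 transcript level by qRT-PCR on Fluidigm dynamic arrays, normalized to three housekeeping genes. HepaRG cultures received chemicals for 48 h at up to 100 uM (half-log steps, 0.5% DMSO), with gain or loss scored relative to DMSO.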
# [2] = read-out: Apoptosis regulator Bcl-2 (Homo sapiens) (UniProt P10415); assay: LTEA_HepaRG_BCL2: Life Technologies and Expression Analysis (LTEA) Assay for Bcl-2 gene using HepaRG (AID 2283475)
# Outline: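 Each chemical was tested in duplicate on HepaRG cultures held in serum-free induction medium for 48 h, highest concentration 100 uM with half-log dilutions. Transcript levels came from multiplexed qRT-PCR, normalised to housekeeping genes; activity was scored in either direction relative to DMSO.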
# [3] = read-out: Bcl-2 (BID) gene, BID (gene 637); assay: LTEA_HepaRG_BID: Life Technologies and Expression Analysis (LTEA) Assay for Bcl-2 (BID) gene using HepaRG (AID 2283476)
# Outline: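 Assay used HepaRG hepatic cells treated 48 h in serum-free medium with half-log dilutions from 100 uM. Endpoint: BID mRNA, qRT-PCR, normalized to ACTB/GAPDH/POLR2A.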
# Caspase-3 (Homo sapiens) = Caspase-3 (Homo sapiens) (UniProt P42574); assay: LTEA_HepaRG_CASP3: Life Technologies and Expression Analysis (LTEA) Assay for cysteine-aspartic acid protease (CASP3) using HepaRG (AID 2283477)
# Outline: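 Read-out is CASP3 mRNA level by TaqMan qRT-PCR in human HepaRG cells after 48 h chemical exposure. Eight half-log concentrations topping at 100 uM were tested in 0.5% DMSO; gain or loss was fitted relative to DMSO.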
# [4] = read-out: Cytochrome P450 (CYP24A1), CYP24A1 (gene 1591); assay: LTEA_HepaRG_CYP24A1: Life Technologies and Expression Analysis (LTEA) Assay for Cytochrome P450 (CYP24A1) using HepaRG (AID 2283478)
# Outline: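 HepaRG, 48 h chemical exposure, 8-pt half-log CRC from 100 uM, 0.5% DMSO vehicle, duplicates. Endpoint: CYP24A1 mRNA by Fluidigm TaqMan qRT-PCR, normalized ACTB/GAPDH/POLR2A; gain/loss fit vs DMSO.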
# [5] = read-out: Cytochrome P450 (CYP1A2), CYP1A2 (gene 1544); assay: LTEA_HepaRG_CYP1A2: Life Technologies and Expression Analysis (LTEA) Assay for Cytochrome P450 (CYP1A2) using HepaRG (AID 2283479)
# Outline: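 CYP1A2 transcript induction or loss, quantified by Fluidigm qRT-PCR against three housekeeping genes, was fitted bidirectionally against 0.5% DMSO controls. Human HepaRG cells received eight half-log concentrations from 100 uM over 48 h.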
# [6] = read-out: cysteine-aspartic acid protease (CASP8), CASP8 (gene 841); assay: LTEA_HepaRG_CASP8: Life Technologies and Expression Analysis (LTEA) Assay for cysteine-aspartic acid protease (CASP8) using HepaRG (AID 2283480)
# Outline: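 qRT-PCR readout of CASP8 mRNA, normalized to three housekeeping genes, after 48 h chemical exposure of HepaRG cells; 8-point half-log series, top 100 uM, 0.5% DMSO vehicle. Bidirectional curve fitting against DMSO baseline.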
# [7] = read-out: Cytochrome P450 (CYP2B6), CYP2B6 (gene 1555); assay: LTEA_HepaRG_CYP2B6: Life Technologies and Expression Analysis (LTEA) Assay for Cytochrome P450 (CYP2B6) using HepaRG (AID 2283481)
# Outline: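 HepaRG cells plated 48 h, switched to serum-free induction medium, then dosed 48 h (8 points, half-log from 100 uM, 0.5% DMSO). RNA isolated; CYP2B6 expression measured by qRT-PCR; gain or loss fitted relative to DMSO.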
# [8] = read-out: Cytochrome P450 2C19 (Homo sapiens) (UniProt P33261); assay: LTEA_HepaRG_CYP2C19: Life Technologies and Expression Analysis (LTEA) Assay for CYP2C19 using HepaRG (AID 2283482)
# Outline: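 Transcript levels of CYP2C19 were quantified by qRT-PCR after HepaRG cells were treated for 48 hours with test chemicals up to 100 uM (eight half-log concentrations, 0.5% DMSO vehicle). Gain or loss of signal was fitted relative to DMSO.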
# CYP2C8 (gene 1558) = assay: LTEA_HepaRG_CYP2C8: Life Technologies and Expression Analysis (LTEA) Assay for CYP2C8 using HepaRG (AID 2283483)
# Outline: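 HepaRG (human liver line), 48 h chemical exposure, 8-pt half-log series from 100 uM, 0.5% DMSO vehicle. Readout: CYP2C8 transcript by qRT-PCR, housekeeping-normalized. Bidirectional fit vs DMSO baseline.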
# CYP2C9 (gene 1559) = assay: LTEA_HepaRG_CYP2C9: Life Technologies and Expression Analysis (LTEA) Assay for CYP2C9 using HepaRG (AID 2283484)
# Outline: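 HepaRG, 48 h dosing, 8-pt half-log series, top 100 uM, 0.5% DMSO vehicle. Read-out: CYP2C9 transcript by TaqMan qRT-PCR, housekeeping-normalized (ACTB/GAPDH/POLR2A). Gain or loss fitted vs DMSO baseline.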
# CYP2E1 (gene 1571) = assay: LTEA_HepaRG_CYP2E1: Life Technologies and Expression Analysis (LTEA) Assay for CYP2E1 using HepaRG (AID 2283485)
# Outline: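 Assay uses 48 h exposure of HepaRG hepatic cells, eight concentrations to 100 uM. Expression of CYP2E1 is quantified by TaqMan qRT-PCR with ACTB, GAPDH and POLR2A normalization; curves fitted in both directions relative to vehicle.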
# CYP4A11 (gene 1579) = assay: LTEA_HepaRG_CYP4A11: Life Technologies and Expression Analysis (LTEA) Assay for CYP4A11 using HepaRG (AID 2283486)
# Outline: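 HepaRG, 48 h chem exposure, 8 conc (100 uM top, half-log), 0.5% DMSO vehicle; qRT-PCR readout, housekeeping-gene normalized; bidirectional curve fit vs DMSO baseline.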
# [9] = read-out: Cytochrome P450 3A4 (Homo sapiens) (UniProt P08684); assay: LTEA_HepaRG_CYP3A4: Life Technologies and Expression Analysis (LTEA) Assay for CYP3A4 using HepaRG (AID 2283487)
# Outline: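 CYP3A4 transcript measured by TaqMan qRT-PCR and normalized to three housekeeping genes after 48 h chemical exposure of human HepaRG cells. Top concentration 100 uM, half-log steps, 0.5% DMSO vehicle; gain or loss fitted against DMSO baseline.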
# [10] = read-out: DNA damage-inducible transcript 3 (DDIT3), DDIT3 (gene 1649); assay: LTEA_HepaRG_DDIT3: Life Technologies and Expression Analysis (LTEA) Assay for DNA damage-inducible transcript 3 (DDIT3) using HepaRG (AID 2283488)
# Outline: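 Eight-point concentration-response (100 uM highest, half-log dilutions) in HepaRG, 48 h, duplicate wells. Endpoint: qRT-PCR mRNA, normalized (ACTB, GAPDH, POLR2A), bidirectional fitting with DMSO as baseline.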
# [11] = read-out: Early growth response protein 1 (EGR1) transcription factor, EGR1 (gene 1958); assay: LTEA_HepaRG_EGR1: Life Technologies and Expression Analysis (LTEA) Assay for Early growth response protein 1 (EGR1) transcription factor using HepaRG (AID 2283490)
# Outline: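 HepaRG, 48 h exposure, 8-pt half-log series from 100 uM, 0.5% DMSO vehicle; EGR1 transcript by TaqMan qRT-PCR (Fluidigm array), housekeeping-normalized; bidirectional fit relative to DMSO baseline.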
# [12] = read-out: Ezrin (EZR), EZR (gene 7430); assay: LTEA_HepaRG_EZR: Life Technologies and Expression Analysis (LTEA) Assay for Ezrin (EZR) using HepaRG (AID 2283491)
# Outline: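 HepaRG, 48 h chemical exposure, 8-pt half-log series from 100 uM, 0.5% DMSO vehicle, duplicates. Read-out: EZR mRNA by TaqMan qRT-PCR (Fluidigm array), housekeeping-normalized; bidirectional curve fit vs DMSO baseline.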
# CYP3A5 (gene 1577) = assay: LTEA_HepaRG_CYP3A5: Life Technologies and Expression Analysis (LTEA) Assay for CYP3A5 using HepaRG (AID 2283493)
# Outline: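 Readout was CYP3A5 mRNA by qRT-PCR. HepaRG cultures were exposed for 48 h in serum-free induction medium to chemicals at up to 100 uM, and responses were fitted in both directions relative to DMSO vehicle.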
# [13] = read-out: Pro-epidermal growth factor (Homo sapiens) (UniProt P01133); assay: LTEA_HepaRG_EGF: Life Technologies and Expression Analysis (LTEA) Assay for Epidermal growth factor (EGF) using HepaRG (AID 2283489)
# Outline: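 HepaRG, 48 h dosing, 100 uM top, half-log x8, 0.5% DMSO. Readout: TaqMan qRT-PCR (Fluidigm array), housekeeping-normalized. Gain or loss of signal fit vs DMSO.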
# [14] = read-out: Cytochrome P450 3A7 (Homo sapiens) (UniProt P24462); assay: LTEA_HepaRG_CYP3A7: Life Technologies and Expression Analysis (LTEA) Assay for CYP3A7 using HepaRG (AID 2283492)
# Outline: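 Human HepaRG liver cells, 48 h post-plating, switched to serum-free induction medium and exposed in duplicate for 48 h. Dosing: 100 uM top, half-log dilutions, 8 points, 0.5% DMSO vehicle. Read-out: CYP3A7 mRNA, gain or loss fitted against DMSO baseline.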
# Caspase-3 (Homo sapiens), sequence (P42574 whole entry, looked up): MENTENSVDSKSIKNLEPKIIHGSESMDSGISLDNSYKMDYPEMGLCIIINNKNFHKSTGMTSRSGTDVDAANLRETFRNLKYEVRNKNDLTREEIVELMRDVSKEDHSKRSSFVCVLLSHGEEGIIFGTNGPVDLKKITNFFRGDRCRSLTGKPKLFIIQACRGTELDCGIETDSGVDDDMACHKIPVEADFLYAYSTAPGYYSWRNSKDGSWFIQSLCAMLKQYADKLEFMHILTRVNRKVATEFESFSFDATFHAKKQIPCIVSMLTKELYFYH
# Cytochrome P450 2C19 (Homo sapiens), sequence (P33261 whole entry, looked up): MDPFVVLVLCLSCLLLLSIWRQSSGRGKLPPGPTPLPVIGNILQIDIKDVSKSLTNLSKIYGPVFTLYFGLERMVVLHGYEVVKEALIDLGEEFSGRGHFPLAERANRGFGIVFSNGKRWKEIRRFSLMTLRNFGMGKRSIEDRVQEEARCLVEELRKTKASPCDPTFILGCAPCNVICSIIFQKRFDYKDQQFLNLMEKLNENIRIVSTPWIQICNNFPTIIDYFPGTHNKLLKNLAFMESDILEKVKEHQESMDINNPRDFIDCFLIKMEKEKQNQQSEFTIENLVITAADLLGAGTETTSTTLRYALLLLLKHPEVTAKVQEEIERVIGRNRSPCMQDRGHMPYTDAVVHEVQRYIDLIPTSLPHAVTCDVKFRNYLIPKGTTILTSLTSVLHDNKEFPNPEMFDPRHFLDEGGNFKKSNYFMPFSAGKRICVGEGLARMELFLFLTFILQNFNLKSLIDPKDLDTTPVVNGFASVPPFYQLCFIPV
# Cytochrome P450 3A4 (Homo sapiens), sequence (P08684 whole entry, looked up): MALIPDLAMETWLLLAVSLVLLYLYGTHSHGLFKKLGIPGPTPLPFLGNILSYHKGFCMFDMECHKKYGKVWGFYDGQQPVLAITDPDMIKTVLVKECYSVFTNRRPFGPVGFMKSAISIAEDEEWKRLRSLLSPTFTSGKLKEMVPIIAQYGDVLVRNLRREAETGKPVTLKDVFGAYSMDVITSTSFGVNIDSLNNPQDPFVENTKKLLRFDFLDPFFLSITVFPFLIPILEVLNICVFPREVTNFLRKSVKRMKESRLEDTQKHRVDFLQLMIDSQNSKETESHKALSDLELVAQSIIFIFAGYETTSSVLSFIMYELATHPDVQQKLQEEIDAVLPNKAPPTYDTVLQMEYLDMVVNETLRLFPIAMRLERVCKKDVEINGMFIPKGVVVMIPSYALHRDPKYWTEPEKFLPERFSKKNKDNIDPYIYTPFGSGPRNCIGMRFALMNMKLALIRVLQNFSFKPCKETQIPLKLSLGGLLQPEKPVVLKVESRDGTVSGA
# Apoptosis regulator Bcl-2 (Homo sapiens), sequence (P10415 whole entry, looked up): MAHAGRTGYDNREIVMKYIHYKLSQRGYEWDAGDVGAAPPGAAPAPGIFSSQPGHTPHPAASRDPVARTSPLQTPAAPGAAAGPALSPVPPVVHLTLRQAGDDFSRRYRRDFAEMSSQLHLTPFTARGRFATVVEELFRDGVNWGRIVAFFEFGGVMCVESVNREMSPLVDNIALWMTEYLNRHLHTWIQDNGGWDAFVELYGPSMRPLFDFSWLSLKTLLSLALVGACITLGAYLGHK
# Cytochrome P450 3A7 (Homo sapiens), sequence (P24462 whole entry, looked up): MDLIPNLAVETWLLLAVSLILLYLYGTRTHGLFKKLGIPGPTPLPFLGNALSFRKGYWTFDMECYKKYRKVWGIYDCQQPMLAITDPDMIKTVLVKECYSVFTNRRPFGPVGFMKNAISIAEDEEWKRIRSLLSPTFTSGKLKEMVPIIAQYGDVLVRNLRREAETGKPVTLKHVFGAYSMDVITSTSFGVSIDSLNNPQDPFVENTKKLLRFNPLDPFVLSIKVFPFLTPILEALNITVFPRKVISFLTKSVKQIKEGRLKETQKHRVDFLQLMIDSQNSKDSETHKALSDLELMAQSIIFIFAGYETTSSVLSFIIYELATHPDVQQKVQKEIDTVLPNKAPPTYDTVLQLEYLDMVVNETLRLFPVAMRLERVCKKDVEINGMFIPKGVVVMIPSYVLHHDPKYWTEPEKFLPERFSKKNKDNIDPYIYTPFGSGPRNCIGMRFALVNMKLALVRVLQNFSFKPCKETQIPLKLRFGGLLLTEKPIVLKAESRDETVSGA
smiles,measurement,setting,value
c1ccc2c(c1)-c1cccc3cccc-2c13,outcome,[1],inactive
same,outcome,[2],inactive
same,outcome,[3],inactive
same,outcome,Caspase-3 (Homo sapiens),inactive
same,outcome,[4],inactive
same,AC50,[5],50 µM (active)
same,outcome,[6],inactive
same,AC50,[7],5.03 µM (active)
same,AC50,[8],9.15 µM (active)
same,outcome,CYP2C8 (gene 1558),inactive
same,outcome,CYP2C9 (gene 1559),inactive
same,AC50,CYP2E1 (gene 1571),34.6 µM (active)
same,outcome,CYP4A11 (gene 1579),inactive
same,AC50,[9],18 µM (active)
same,outcome,[10],inactive
same,outcome,[11],inactive
same,outcome,[12],inactive
same,outcome,CYP3A5 (gene 1577),inactive
COP(=S)(OC)SCN1C(=O)c2ccccc2C1=O,outcome,[1],inactive
same,outcome,[2],inactive
same,outcome,[3],inactive
same,outcome,Caspase-3 (Homo sapiens),inactive
same,outcome,[4],inactive
same,outcome,[6],inactive
same,AC50,[7],50 µM (active)
same,outcome,[8],inactive
same,outcome,CYP2C8 (gene 1558),inactive
same,outcome,CYP2C9 (gene 1559),inactive
same,outcome,CYP2E1 (gene 1571),inactive
same,outcome,CYP4A11 (gene 1579),inactive
same,outcome,[9],inactive
same,outcome,[10],inactive
same,outcome,[13],inactive
same,outcome,[11],inactive
same,outcome,[12],inactive
same,outcome,[14],inactive
same,outcome,CYP3A5 (gene 1577),inactive
[O-][Cl+]O,outcome,[1],inactive
same,outcome,[2],inactive
same,outcome,[3],inactive
same,outcome,Caspase-3 (Homo sapiens),inactive
same,outcome,[4],inactive
same,outcome,[5],inactive
same,outcome,[6],inactive
same,outcome,[7],inactive
same,outcome,[8],inactive
same,outcome,CYP2C8 (gene 1558),inactive
same,outcome,CYP2C9 (gene 1559),inactive
same,outcome,CYP2E1 (gene 1571),inactive
same,outcome,CYP4A11 (gene 1579),inactive
same,outcome,[9],inactive
same,outcome,[10],inactive
same,outcome,[11],inactive
same,outcome,[12],inactive
same,outcome,[14],inactive
same,outcome,CYP3A5 (gene 1577),inactive
CC(C)COC(=O)c1ccccc1C(=O)OCC(C)C,outcome,[1],inactive
same,outcome,[2],inactive
same,outcome,[3],inactive
same,outcome,Caspase-3 (Homo sapiens),inactive
same,outcome,[4],inactive
same,outcome,[6],inactive
same,outcome,[7],inactive
same,outcome,[8],inactive
same,outcome,CYP2C8 (gene 1558),inactive
same,outcome,CYP2C9 (gene 1559),inactive
same,outcome,CYP2E1 (gene 1571),inactive
same,outcome,CYP4A11 (gene 1579),inactive
same,outcome,[9],inactive
same,outcome,[10],inactive
same,outcome,[13],inactive
same,outcome,[11],inactive
same,outcome,[12],inactive
same,outcome,[14],inactive
same,outcome,CYP3A5 (gene 1577),inactive
CCC[CH2][Sn]([Cl])([CH2]CCC)[CH2]CCC,AC50,[1],2.03 µM (active)
same,AC50,[2],3.08 µM (active)
same,outcome,[3],inactive
same,outcome,Caspase-3 (Homo sapiens),inactive
same,outcome,[4],inactive
same,AC50,[5],1.58 µM (active)
same,outcome,[6],inactive
same,AC50,[7],2.53 µM (active)
same,AC50,[8],1.37 µM (active)
same,AC50,CYP2C8 (gene 1558),2.42 µM (active)
same,AC50,CYP2C9 (gene 1559),2.23 µM (active)
same,AC50,CYP2E1 (gene 1571),0.505 µM (active)
same,outcome,CYP4A11 (gene 1579),inactive
same,AC50,[9],2.27 µM (active)
same,AC50,[10],2.28 µM (active)
same,AC50,[11],50 µM (active)
same,outcome,[12],inactive
same,AC50,CYP3A5 (gene 1577),82.8 µM (active)
Clc1ccc(C(c2ccc(Cl)cc2)C(Cl)Cl)cc1,AC50,[1],60.5 µM (active)
same,outcome,[2],inactive
same,outcome,[3],inactive
same,outcome,Caspase-3 (Homo sapiens),inactive
same,outcome,[4],inactive
same,outcome,[5],inactive
same,outcome,[6],inactive
same,AC50,[7],2.87 µM (active)
same,AC50,[8],7.66 µM (active)
same,AC50,CYP2C8 (gene 1558),12.7 µM (active)
same,outcome,CYP2C9 (gene 1559),inactive
same,AC50,CYP2E1 (gene 1571),52.5 µM (active)
same,AC50,CYP4A11 (gene 1579),50 µM (active)
same,AC50,[9],10 µM (active)
same,outcome,[10],inactive
same,outcome,[13],inactive
same,outcome,[12],inactive
same,AC50,CYP3A5 (gene 1577),29.7 µM (active)
c1ccc(N=Nc2ccccc2)cc1,outcome,[1],inactive
same,outcome,[2],inactive
same,outcome,[3],inactive
same,outcome,Caspase-3 (Homo sapiens),inactive
same,outcome,[4],inactive
same,AC50,[5],50 µM (active)
same,outcome,[6],inactive
same,outcome,[7],inactive
same,outcome,[8],inactive
same,outcome,CYP2C8 (gene 1558),inactive
same,outcome,CYP2C9 (gene 1559),inactive
same,outcome,CYP2E1 (gene 1571),inactive
same,outcome,CYP4A11 (gene 1579),inactive
same,outcome,[10],inactive
same,outcome,[13],inactive
same,outcome,[12],inactive
same,outcome,[14],inactive
same,outcome,CYP3A5 (gene 1577),inactive
